Inconclusive results are not listed. Where a call stands in place of a potency, no number is given. Active and inactive are the calls of the source. The call rests on the fitted dose curve. Residues, ends and D or L forms follow the SMILES beside them.
Assay: qHTS assay for small molecule disruptors of the mitochondrial membrane potential - cell viability (AID 720634); further: nearly all actives have a fitted effect of over 20% in size
Details: HepG2 viability, ATP luminescence (CellTiter-Glo), 1 h; series mostly up to 83.2 µM
Description: U.S. Tox21 Program National Center for Advancing Translational Sciences [NCATS] NIH Chemical Genomics Center [NCGC] U.S. Environmental Protection Agency [EPA] National Institutes of Environmental Health Sciences [NIEHS] National Toxicology Program [NTP] U.S. Food and Drug Administration [FDA] Tox21 Assay Overview: Mitochondrial membrane potential (MMP), one of the parameters for mitochondrial function, is generated by mitochondrial electron transport chain that creates an electrochemical gradient by a series of redox reactions. This gradient drives the synthesis of ATP, a crucial molecule for various cellular processes. Measuring MMP in living cells is commonly used to assess the effect of chemicals on mitochondrial function; decreases in MMP can be detected using lipophilic cationic fluorescent dyes. […] The dye accumulates in the mitochondria of healthy cells as aggregates, with red fluorescence. The mitochondrial potential decreases and the dye could not accumulate in the mitochondria and remains in the cytoplasm in monomers, with green fluorescence. In addition to the mitochondrial potential assay, these cells were also used to test the cytotoxicity by determining the cell viability in the culture based on the quantitation of ATP present. The cytotoxicity was measured in the same assay well of MMP assay.
Tox21 Assay Protocol Summary: 2,000 HepG2 cells in 5 uL/well were dispensed into black, clear-bottom 1536-well plates using a Multidrop Combi (Thermo Scientific) dispenser. The assay plates were incubated for an overnight at 37 C to allow cells to attach to the wells, followed by the transfer of 23 nL compound or DMSO vehicle by a pin tool (Kalypsys). The plates were incubated for 1 hr at 37 C and 5% CO2, followed by the addition of 5 uL of 2X m-MPI dye into each well using Flying Reagent Dispenser (Aurora Discovery) and then CellTiter-Glo reagent was added at 4 uL/well and incubated 30 min at room temperature. Then luminescence intensity was quantified on a ViewLux CCD-based plate reader.
Potency means the concentration at half of the fitted maximal effect.

| SMILES | Potency |
| --- | --- |
| CC(=O)Nc1ccc(OC(C)=O)cc1 | inactive |
| CO[C@H](C(=O)[C@@H](O)[C@@H](C)O)C1Cc2cc3cc(O[C@H]4C[C@@H](O[C@H]5C[C@@H](O)[C@H](O)[C@@H](C)O5)[C@@H](O)[C@@H](C)O4)c(C)c(O)c3c(O)c2C(=O)[C@H]1O[C@H]1C[C@@H](O[C@H]2C[C@@H](O[C@H]3C[C@](C)(O)[C@H](O)[C@@H](C)O3)[C@H](O)[C@@H](C)O2)[C@H](O)[C@@H](C)O1 (stereo not given in full) | inactive |
| Nc1c(CC(=O)O)cccc1C(=O)c1ccccc1 | inactive |
| O=P(O)(O)CP(=O)(O)O | inactive |
| Cc1cn([C@H]2C[C@H](O)[C@@H](CO)O2)c(=O)[nH]c1=O | inactive |
| CCC(=O)OC(OP(=O)(CCCCc1ccccc1)CC(=O)N1C[C@H](C2CCCCC2)C[C@H]1C(=O)O)C(C)C (stereo not given in full) | inactive |
| Cc1cc(CC(C)CC(C)(C)C)n(O)c(=O)c1 (stereo not given) (tested in a mixture with another compound) | inactive |
| CC(CNC(=O)c1cccnc1)NC(=O)c1cccnc1 (stereo not given) | inactive |
| O=C1CC[C@@H](C(=O)N[C@H]2C[C@@H]2c2ccccc2)N1 | inactive |
| CO/N=C(\C(=O)N[C@@H]1C(=O)N2C(C(=O)O)=C(CSc3nc(C)c(CC(=O)O)s3)CS[C@H]12)c1csc(N)n1 | inactive |
| CC(C)[C@H](NC(=O)[C@H](CC(=O)O)NC(=O)[C@H](CCCCN)NC(=O)[C@@H](N)CCCN=C(N)N)C(=O)N[C@@H](Cc1ccc(O)cc1)C(=O)O (H-RKDVY-OH) | inactive |
| COc1ccc(/C=C/C(=O)Nc2ccccc2C(=O)O)cc1OC | inactive |
| NC(=S)NS(=O)(=O)c1ccc(N)cc1 | inactive |
| O=C(Cn1cnnn1)N[C@@H]1C(=O)N2C(C(=O)O)=C(CSc3nncs3)CS[C@H]12 | inactive |
| Cc1c(N)nc([C@H](CC(N)=O)NC[C@H](N)C(N)=O)nc1C(=O)N[C@H](C(=O)N[C@H](C)[C@@H](O)[C@H](C)C(=O)N[C@H](C(=O)NCCc1nc(-c2nc(C(=O)NCCCCN=C(N)N)cs2)cs1)[C@@H](C)O)[C@@H](O[C@@H]1O[C@@H](CO)[C@@H](O)[C@H](O)[C@@H]1O[C@H]1O[C@H](CO)[C@@H](O)[C@H](OC(N)=O)[C@@H]1O)c1cnc[nH]1 | inactive |
| CC[C@@H](C(=O)[C@@H](C)[C@@H](O)[C@H](C)CCc1ccc(C)c(O)c1C(=O)O)[C@H]1O[C@](CC)([C@H]2CC[C@](O)(CC)[C@H](C)O2)C[C@@H]1C | 5.96 µM (active) |
| CC(C)Cc1ccc([C@H](C)C(=O)O)cc1 | inactive |
| C1CCc2nnnn2CC1 | inactive |
| NC[C@H]1O[C@H](O[C@H]2[C@H](O)[C@@H](O[C@H]3O[C@H](CO)[C@@H](O)[C@H](N)[C@H]3O)[C@H](N)C[C@@H]2N)[C@H](N)C[C@@H]1O | inactive |
| CCN(CC)C(=O)c1cccnc1 | inactive |

| SMILES | Potency |
| --- | --- |
| CN1CC[C@H](c2c(O)cc(O)c3c(=O)cc(-c4ccccc4Cl)oc23)[C@H](O)C1 | inactive |
| C=C1[C@H](CO)[C@@H](O)C[C@@H]1n1cnc2c(=O)[nH]c(N)nc21 | inactive |
| CCN1CCCC1CNC(=O)c1cc(S(=O)(=O)CC)ccc1OC (stereo not given) | inactive |
| CC(C)(C)C(=O)OCC(=O)[C@H]1CC[C@H]2[C@@H]3CCC4=CC(=O)CC[C@]4(C)[C@H]3CC[C@]12C | inactive |
| CN[C@H](CC(C)C)C(=O)N[C@H]1C(=O)N[C@@H](CC(N)=O)C(=O)N[C@H]2C(=O)N[C@H]3C(=O)N[C@H](C(=O)N[C@@H](C(=O)O)c4cc(O)cc(O)c4-c4cc3ccc4O)[C@H](O)c3ccc(c(Cl)c3)Oc3cc2cc(c3O[C@@H]2O[C@H](CO)[C@@H](O)[C@H](O)[C@H]2O[C@H]2C[C@](C)(N)C(O)[C@H](C)O2)Oc2ccc(cc2Cl)[C@H]1O (stereo not given in full) | inactive |
| CCCCCCOC(=O)c1cccnc1 | inactive |
| CC(=O)O[C@H]1C[C@@H]2CC[C@@H]3[C@H](CC[C@@]4(C)[C@H]3C[C@H]([N+]3(C)CCCCC3)[C@@H]4OC(C)=O)[C@@]2(C)C[C@@H]1[N+]1(C)CCCCC1 | inactive |
| CC(C)(C)c1ccc2c(S(=O)(=O)O)c(C(C)(C)C)ccc2c1 | inactive |
| CC[C@@H](C)[C@H](N)C(=O)O | inactive |
| O=C(O)[C@@H]1C[C@H](CP(=O)(O)O)CCN1 | inactive |
| O=C(O)Cc1nn(Cc2ccc(Br)cc2F)c(=O)c2ccccc12 | inactive |
| CC1(C)S[C@@H]2[C@H](NC(=O)[C@H](N)c3ccc(O)cc3)C(=O)N2[C@H]1C(=O)O | inactive |
| NC(=O)c1cc[n+](CC2=C(C(=O)O)N3C(=O)[C@@H](NC(=O)C(c4ccccc4)S(=O)(=O)[O-])[C@H]3SC2)cc1 (stereo not given in full) | inactive |
| CCC[C@@H]1C[C@@H](C(=O)N[C@@H]([C@H]2O[C@H](SC)[C@H](OP(=O)(O)O)[C@@H](O)[C@H]2O)[C@H](C)Cl)N(C)C1 | inactive |
| CN[C@H]1CC[C@@H](c2ccc(Cl)c(Cl)c2)c2ccc(S(N)(=O)=O)cc21 | inactive |
| CC(C)(COP(=O)(O)OP(=O)(O)OC[C@H]1O[C@@H](n2cnc3c(N)ncnc32)[C@H](O)[C@@H]1OP(=O)(O)O)C(O)C(=O)NCCC(=O)NCCS (stereo not given in full) | inactive |
| CC(C)NCC1CCc2cc(CO)c([N+](=O)[O-])cc2N1 (stereo not given) | inactive |
| O=C1c2ccccc2CN2C(=O)c3ccccc3CN12 | inactive |
| CCCCCCCCCCCCCC(=O)OCC(COP(=O)([O-])OCC[N+](C)(C)C)OC(=O)CCCCCCCCCCCCC (stereo not given) | inactive |
| CC1(C)C[C@@H]1C(=O)N/C(=C\CCCCSC[C@H](N)C(=O)O)C(=O)O | inactive |

From PubChem BioAssay (Tox21)
